This is an account of results in PubChem BioAssay AID2810 (NMMLSC, 2010).

Molecules are shown by their SMILES. Out of some 1,200 compounds screened, about 65 (5%) were called active.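 Rule for the calls: active = at either tested dose, response and 90th-percentile vesicle-stain brightness of CD8 cells under set limits and under 9% cells vesicle-bound; inactive = the rest.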 What follows is part of a selection rich in actives, with near analogues and random picks from the rest.

The assay in a line: modulators of CD8 T cell-vesicle binding, confirmation, cherry-picked primary hits, two concentrations (AID 2810).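 For all read-outs here: lower values mean blocking of vesicle binding.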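 For percent response (vesicle binding): ratio of mean FL2 vesicle stain of CD8+ cells to that row's control.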 As to conditions: 2C CD8+ T cell-vesicle binding, flow cytometry; for double positive events: CD8+/vesicle+ events. (In flow cytometry, cells or beads pass a laser one at a time.)
Setting [1] is: at 15.4 µM, stronger effect = lower value.

For the compound `CC(Sc1nc2ccccc2s1)C(=O)Nc1ccc2c(c1)OCO2` (stereo unspecified), the double positive events runs as follows: (at 7.7 µM) 9%; under setting [1], 28%. The percent response (vesicle binding) reads like this: under setting [1], 533% (inactive); (response, at 7.7 µM) 344%.

Consider `Cc1cc([N+](=O)[O-])nn1CC(=O)Nc1nccs1`, for which the double positive events came out at 35% (at 7.7 µM) and 19.6% under setting [1]. Besides, the percent response (vesicle binding) was 221% (inactive) under setting [1] and 201% (response, at 7.7 µM).

Regarding `O=C(O)c1ccc(N2C(=O)CC(SC(=Nc3ccccc3)Nc3ccccc3)C2=O)cc1` (stereo unspecified), the double positive events by setting is: (at 7.7 µM) 19.3%; under setting [1], 18.5%. The percent response (vesicle binding) reads like this: under setting [1], 276% (inactive); (response, at 7.7 µM) 663%.

`C/C(=N\Nc1nc2ccccc2[nH]1)c1cc2ccccc2o1`: the double positive events runs as follows: (at 7.7 µM) 14.4%; under setting [1], 31.4%. Moreover, the percent response (vesicle binding) under setting [1] is 271% (inactive) and the percent response (vesicle binding) (response, at 7.7 µM) was found to be 266%.

Consider `Cc1cc(C)nc(SCCn2c(N3CC(C)OC(C)C3)nc3c2c(=O)n(C)c(=O)n3C)n1` (stereo unspecified), for which the double positive events runs as follows: (at 7.7 µM) 12.7%; under setting [1], 28.3%. The percent response (vesicle binding) is 226% (inactive) under setting [1] and 172% (response, at 7.7 µM).

In the case of `O=C(Cn1cc(C(F)(F)F)cc(Cl)c1=O)NCCc1ccc(Cl)cc1Cl`, the double positive events is 11.1% (at 7.7 µM) and 1.7% under setting [1]. The percent response (vesicle binding) by setting is: under setting [1], 16.3% (active); (response, at 7.7 µM) 149%.

As to `COc1ccc(CN2C(=O)C(C)Nc3ncnc(N4CCN(c5ccccn5)CC4)c32)cc1` (stereo unspecified), the double positive events is 8.2% (at 7.7 µM) and 4.1% under setting [1]. The percent response (vesicle binding) is 33.1% (active) under setting [1] and 235% (response, at 7.7 µM).

Take `CCSc1ncnc2sc(C)c(C)c12`: the double positive events is, setting by setting: (at 7.7 µM) 7.6%; under setting [1], 17.4%. Further, the percent response (vesicle binding) was 318% (inactive) under setting [1] and 354% (response, at 7.7 µM).

Consider `CS(=O)(=O)NCc1ccccc1Br`, for which the double positive events amounted to 31% (at 7.7 µM) and 2.7% under setting [1]. Moreover, the percent response (vesicle binding) was 34% (active) under setting [1] and 371% (response, at 7.7 µM).

In the case of `CCOC(=O)c1c(NC(=O)CN2C(=O)NC3(CCC(C)CC3)C2=O)sc(C)c1-c1ccc(C)cc1` (stereo unspecified), the double positive events was determined as 33.5% (at 7.7 µM) and 23.6% under setting [1]. Also, the percent response (vesicle binding) reads like this: under setting [1], 559% (inactive); (response, at 7.7 µM) 363%.

On to `CCCc1nnc(NC(=O)CCC(=O)N2CCC(Cc3ccccc3)CC2)s1`, for which the double positive events came out at 11.7% (at 7.7 µM) and 25.7% under setting [1]. The percent response (vesicle binding) was 200% (inactive) under setting [1] and 291% (response, at 7.7 µM).

Regarding `Cc1ccc(S(=O)(=O)N(C)CC(=O)Nc2nc3ccccc3s2)cc1`, the double positive events by setting is: (at 7.7 µM) 30.7%; under setting [1], 26.8%. The percent response (vesicle binding) under setting [1] is 351% (inactive) and the percent response (vesicle binding) (response, at 7.7 µM) was determined as 371%.

Turning to `Cc1ccc(CONC(=O)c2cccc([N+](=O)[O-])c2)cc1`, the double positive events reads like this: (at 7.7 µM) 27.4%; under setting [1], 16.3%. In addition, the percent response (vesicle binding) was 328% (inactive) under setting [1] and 576% (response, at 7.7 µM).

`CC(C)[C@H]1C(=O)Nc2ccccc2N1C(=O)N[C@@H](Cc1ccccc1)C(=O)N[C@@H](Cc1ccccc1)C(=O)O`: the double positive events runs as follows: (at 7.7 µM) 36.3%; under setting [1], 8.9%. The percent response (vesicle binding) is, setting by setting: under setting [1], 55.5% (active); (response, at 7.7 µM) 394%.

`O=C(c1ccc(Cn2c(=S)[nH]c3ccccc3c2=O)cc1)N1CCN(c2ccccn2)CC1` came in with a double positive events (at 7.7 µM) of 8.9% and a double positive events under setting [1] of 7%. Also, the percent response (vesicle binding) by setting is: under setting [1], 222% (inactive); (response, at 7.7 µM) 465%.

Compound `COc1ccc(Cl)cc1NC(=O)/C=C/C(=O)O` returned a double positive events (at 7.7 µM) of 13.3% and a double positive events under setting [1] of 24.2%. Further, the percent response (vesicle binding) under setting [1] is 251% (inactive) and the percent response (vesicle binding) (response, at 7.7 µM) turned out to be 192%.

Take `CCCN(Cc1ccc(N(C)C)cc1)CC1CC1`: the double positive events by setting is: (at 7.7 µM) 16.6%; under setting [1], 22.1%. Also, the percent response (vesicle binding) is 413% (inactive) under setting [1] and 436% (response, at 7.7 µM).

Regarding `O=C(CN1C(=O)C2CCCN2C(=O)c2ccccc21)Nc1ccccc1-n1cccc1` (stereo unspecified), the double positive events by setting is: (at 7.7 µM) 5.8%; under setting [1], 12.2%. The percent response (vesicle binding) under setting [1] is 354% (inactive) and the percent response (vesicle binding) (response, at 7.7 µM) turned out to be 425%.

For the compound `CCOC(=O)C1(Cc2cccc(OC)c2)CCN(C/C=C/c2ccccc2)CC1`, the double positive events was 25.8% (at 7.7 µM) and 11% under setting [1]. The percent response (vesicle binding) runs as follows: under setting [1], 119% (inactive); (response, at 7.7 µM) 269%.

With `COc1ccc(C2=CC(=O)C[C@H](c3ccc4c(c3)OCO4)C2)cn1`, the double positive events is 9.9% (at 7.7 µM) and 4.4% under setting [1]. Also, the percent response (vesicle binding) is, setting by setting: under setting [1], 35.6% (active); (response, at 7.7 µM) 132%.

Take `CCCCNC(=O)c1cnc2n(c1=O)CCS2`: the double positive events was determined as 38.7% (at 7.7 µM) and 14.7% under setting [1]. Besides, the percent response (vesicle binding) was 184% (inactive) under setting [1] and 399% (response, at 7.7 µM).

`Nc1nnc(SCCOc2ccc(Br)cc2)s1`: the double positive events (at 7.7 µM) stood at 34.9% and the double positive events under setting [1] was found to be 15.9%. Moreover, the percent response (vesicle binding) by setting is: under setting [1], 217% (inactive); (response, at 7.7 µM) 294%.

For `COc1cccc(-c2ccc(NC(=O)C3CCCN(Cc4cc(C)[nH]n4)C3)cc2)c1` (stereo unspecified), the double positive events came to 11.6% (at 7.7 µM) and 32.2% under setting [1]. Also, the percent response (vesicle binding) under setting [1] was 350% (inactive) and the percent response (vesicle binding) (response, at 7.7 µM) was 192%.

As for `CCOC(=O)c1cnc2nc(C)nn2c1N`, the double positive events by setting is: (at 7.7 µM) 10.5%; under setting [1], 10.6%. For the same compound, the percent response (vesicle binding) is 70.8% (inactive) under setting [1] and 113% (response, at 7.7 µM).

Regarding `O=C(O)CCc1ccc(S(=O)(=O)N2CCOCC2)cc1`, the double positive events runs as follows: (at 7.7 µM) 20.5%; under setting [1], 28.7%. Besides, the percent response (vesicle binding) under setting [1] is 274% (inactive) and the percent response (vesicle binding) (response, at 7.7 µM) came to 233%.

As to `CC(NS(=O)(=O)c1ccc(Cl)c(Cl)c1)C(=O)OCC(=O)N1CCCCCC1` (stereo unspecified), the double positive events reads like this: (at 7.7 µM) 27.5%; under setting [1], 12.9%. The percent response (vesicle binding) under setting [1] is 182% (inactive) and the percent response (vesicle binding) (response, at 7.7 µM) was determined as 284%.

Regarding `C=CCN(c1ccc(Br)cc1C(=O)OC)S(C)(=O)=O`, the double positive events (at 7.7 µM) worked out at 29.1% and the double positive events under setting [1] stood at 2.3%. For the same compound, the percent response (vesicle binding) was 35.1% (active) under setting [1] and 465% (response, at 7.7 µM).

In turn, `Cc1ccccc1N=C1SC(CC(=O)Nc2ccc3ccccc3c2)C(=O)N1Cc1ccccn1` (stereo unspecified) came in with a double positive events (at 7.7 µM) of 8.6% and a double positive events under setting [1] of 25.6%. Besides, the percent response (vesicle binding) was 157% (inactive) under setting [1] and 148% (response, at 7.7 µM).

In turn, `O=C(NCCC1=CCCCC1)C(=O)NCC(c1ccco1)N1CCN(c2ccccc2F)CC1` (stereo unspecified) gave a double positive events (at 7.7 µM) of 36.4% and a double positive events under setting [1] of 10.7%. Also, the percent response (vesicle binding) under setting [1] was 201% (inactive) and the percent response (vesicle binding) (response, at 7.7 µM) was found to be 264%.

With `COc1ccc(C(=O)OCC(=O)NC(=O)NC2CCCC2)c(O)c1`, the double positive events runs as follows: (at 7.7 µM) 13.7%; under setting [1], 9.4%. Also, the percent response (vesicle binding) is, setting by setting: under setting [1], 148% (inactive); (response, at 7.7 µM) 254%.

In the case of `CC(C)(C)NC(=O)CON=C1c2ccccc2-c2ccccc21`, the double positive events worked out at 8.8% (at 7.7 µM) and 30.6% under setting [1]. Besides, the percent response (vesicle binding) is 361% (inactive) under setting [1] and 203% (response, at 7.7 µM).

`CCCCN(C(=O)COC(=O)c1ccc(C=O)cc1)c1c(N)n(CCC)c(=O)[nH]c1=O` yielded a double positive events (at 7.7 µM) of 9.2% and a double positive events under setting [1] of 13.1%. In addition, the percent response (vesicle binding) is 406% (inactive) under setting [1] and 335% (response, at 7.7 µM).

Regarding `COc1ccc([N+](=O)[O-])cc1NC(=O)C(C)Sc1nc(-c2ccccc2)cs1` (stereo unspecified), the double positive events is, setting by setting: (at 7.7 µM) 11.7%; under setting [1], 22.6%. Moreover, the percent response (vesicle binding) is 114% (inactive) under setting [1] and 121% (response, at 7.7 µM).

As to `Cc1ccc(-n2ncc3c(N4CCCC(C)C4)ncnc32)c(C)c1` (stereo unspecified), the double positive events was 15.4% (at 7.7 µM) and 13.3% under setting [1]. For the same compound, the percent response (vesicle binding) is 312% (inactive) under setting [1] and 283% (response, at 7.7 µM).
